Results: PubChem BioAssay (EPA / NIEHS)
Records with an inconclusive call do not appear. Calls of active or inactive are those of the source. How the source made its calls, unless noted: active means hit-call score of the fitted dose curve at least 0.9, where 1 is the maximum; inconclusive means response in the unintended direction; inactive means score below 0.9.

Columns and labels:
[1] = ATG_M_19_CIS: Attagene CIS-FACTORIAL HepG2 Assay for M19 Transcription Factor (Internal Marker) (AID 2282939; active means hit-call score of the fitted dose curve at least 0.9, where 1 is the maximum; inactive means score below 0.9); details: HepG2 Attagene CIS-FACTORIAL M19 internal marker reporter; actives raise or lower the signal
In short: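 Signals come from fluorescence of labelled reporter-specific PCR fragments resolved by capillary electrophoresis, following 24 h treatment of HepG2 cells transfected with cis-promoter reporter units; activity was fitted in both directions relative to DMSO.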

[2] = ATG_FoxO_CIS: Attagene CIS-FACTORIAL HepG2 Assay for human Forkhead box O (FoxO) (AID 2282943; active means hit-call score of the fitted dose curve at least 0.9, where 1 is the maximum; inactive means score below 0.9); details: HepG2 Attagene cis-reporter, FoxO element, mRNA; actives raise or lower the signal
In short: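 HepG2 cells transiently transfected with cis-element-driven reporter units report endogenous FoxO activity. After 24 h chemical exposure, reporter mRNA quantified by RT-PCR, fluorescent labeling, HpaI digestion and capillary electrophoresis; bidirectional fit versus DMSO.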

[3] = ATG_GRE_CIS: Attagene CIS-FACTORIAL HepG2 Assay for human Glucocorticoid Response Elements (GRE) (AID 2282947; active means hit-call score of the fitted dose curve at least 0.9, where 1 is the maximum; inactive means score below 0.9); details: HepG2 GRE cis-reporter, Attagene multiplex mRNA; actives raise or lower the signal
In short: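 Read-out: fluorescent reporter-transcript fragments separated by capillary electrophoresis after RT-PCR. Transiently transfected HepG2 cells carrying cis-element-driven reporter units were dosed for 24 h; gain or loss of signal fitted against DMSO control.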

[4] = target: Hypoxia-inducible factor 1-alpha (Homo sapiens) (UniProt Q16665); assay: ATG_HIF1a_CIS: Attagene CIS-FACTORIAL HepG2 Assay for human Hypoxia Inducible Factor 1 (HIF1A) (AID 2282951; active means hit-call score of the fitted dose curve at least 0.9, where 1 is the maximum; inactive means score below 0.9); details: HepG2 Attagene cis-factorial HIF1a reporter transcription; actives raise or lower the signal
Hypoxia-inducible factor 1-alpha (Homo sapiens), sequence (Q16665 whole entry, looked up): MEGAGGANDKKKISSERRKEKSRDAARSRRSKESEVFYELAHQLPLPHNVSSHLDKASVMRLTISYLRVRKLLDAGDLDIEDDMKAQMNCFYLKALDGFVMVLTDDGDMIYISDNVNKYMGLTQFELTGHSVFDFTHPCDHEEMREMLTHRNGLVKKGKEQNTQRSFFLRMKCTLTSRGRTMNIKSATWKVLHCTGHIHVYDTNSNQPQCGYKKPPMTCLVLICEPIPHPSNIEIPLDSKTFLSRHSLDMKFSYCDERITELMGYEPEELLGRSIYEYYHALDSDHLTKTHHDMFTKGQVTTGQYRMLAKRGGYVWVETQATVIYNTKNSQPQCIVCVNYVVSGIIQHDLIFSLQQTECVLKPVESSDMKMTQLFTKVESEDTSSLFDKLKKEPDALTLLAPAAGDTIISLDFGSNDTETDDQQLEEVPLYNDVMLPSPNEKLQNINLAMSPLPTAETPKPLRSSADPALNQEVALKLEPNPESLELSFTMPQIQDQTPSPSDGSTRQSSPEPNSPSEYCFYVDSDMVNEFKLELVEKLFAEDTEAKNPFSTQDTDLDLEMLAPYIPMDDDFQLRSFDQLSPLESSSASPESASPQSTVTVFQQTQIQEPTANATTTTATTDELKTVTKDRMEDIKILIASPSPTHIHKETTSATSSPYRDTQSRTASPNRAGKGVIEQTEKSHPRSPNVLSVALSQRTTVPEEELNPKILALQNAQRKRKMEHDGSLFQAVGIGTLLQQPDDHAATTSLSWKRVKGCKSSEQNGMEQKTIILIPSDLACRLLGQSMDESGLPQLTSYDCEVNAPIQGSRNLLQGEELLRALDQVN
In short: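 HepG2 cells transiently transfected with multiple cis-regulated reporter transcription units measure endogenous transcription factor activity. After 24 h exposure, reporter mRNA is quantified by RT-PCR with 6-FAM labelling, HpaI digestion and capillary electrophoresis. Bidirectional fitting against DMSO.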

[5] = target: Heat shock factor protein 1 (Homo sapiens) (UniProt Q00613); assay: ATG_HSE_CIS: Attagene CIS-FACTORIAL HepG2 Assay for human Heat Shock Transcription Factor 1 (HSE) (AID 2282953; active means hit-call score of the fitted dose curve at least 0.9, where 1 is the maximum; inactive means score below 0.9); details: HepG2 HSE cis-reporter, Attagene RNA transcription; actives raise or lower the signal
Heat shock factor protein 1 (Homo sapiens), sequence (Q00613 whole entry, looked up, the tested form may be a part): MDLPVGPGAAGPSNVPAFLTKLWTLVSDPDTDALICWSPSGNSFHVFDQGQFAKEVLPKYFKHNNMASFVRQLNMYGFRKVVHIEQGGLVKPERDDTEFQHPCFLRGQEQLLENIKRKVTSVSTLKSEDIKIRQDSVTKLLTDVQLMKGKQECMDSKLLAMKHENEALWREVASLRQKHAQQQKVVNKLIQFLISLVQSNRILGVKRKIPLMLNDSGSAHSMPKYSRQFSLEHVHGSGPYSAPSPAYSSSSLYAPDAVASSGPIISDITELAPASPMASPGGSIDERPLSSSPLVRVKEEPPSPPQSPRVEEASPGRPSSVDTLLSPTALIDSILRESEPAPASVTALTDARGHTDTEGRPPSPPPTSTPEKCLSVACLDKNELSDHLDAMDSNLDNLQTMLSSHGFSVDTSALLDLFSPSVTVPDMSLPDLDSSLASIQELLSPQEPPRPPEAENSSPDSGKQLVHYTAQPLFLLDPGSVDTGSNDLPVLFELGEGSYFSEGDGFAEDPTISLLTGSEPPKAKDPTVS
In short: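 Endogenous transcription factor activity captured via cis-promoter reporter units transfected into HepG2; treatment lasted 24 h. Fluorescence intensity of reporter fragments analysed with bidirectional curve fitting, DMSO baseline.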

[6] = ATG_PBREM_CIS: Attagene CIS-FACTORIAL HepG2 Assay for human Phenobarbital-responsive Enhancer Module (PBREM) (AID 2282955; active means hit-call score of the fitted dose curve at least 0.9, where 1 is the maximum; inactive means score below 0.9); details: HepG2 PBREM cis-reporter, Attagene multiplexed transcription; actives raise or lower the signal
In short: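 HepG2 cells transiently transfected with multiple cis-regulated reporter units measure endogenous transcription factor activity; 24 h compound exposure. Reporter mRNA quantified by RT-PCR, fluorescent labelling, HpaI digestion and capillary electrophoresis; bidirectional fit versus DMSO.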

[7] = ATG_RORE_CIS: Attagene CIS-FACTORIAL HepG2 Assay for human RAR-related Orphan Receptor Element (RORE) (AID 2282959; active means hit-call score of the fitted dose curve at least 0.9, where 1 is the maximum; inactive means score below 0.9); details: HepG2 Attagene cis-factorial RORE reporter, mRNA; actives raise or lower the signal
In short: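 HepG2 cells carrying transiently transfected cis-regulated reporter units; RORE-driven reporter mRNA quantified 24 h post-dosing by RT-PCR, 6-FAM primer extension, HpaI digestion and capillary electrophoresis. Bidirectional fit versus DMSO.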

[8] = target: Hepatocyte nuclear factor 4-alpha (Homo sapiens) (UniProt P41235); assay: ATG_HNF4a_TRANS: Attagene TRANS-FACTORIAL HepG2 Assay for human Hepatocyte Nuclear Factor 4 alpha (HNF4a) (AID 2282982); details: HepG2 HNF4a transactivation reporter, mRNA readout
Hepatocyte nuclear factor 4-alpha (Homo sapiens), sequence (P41235 whole entry, looked up): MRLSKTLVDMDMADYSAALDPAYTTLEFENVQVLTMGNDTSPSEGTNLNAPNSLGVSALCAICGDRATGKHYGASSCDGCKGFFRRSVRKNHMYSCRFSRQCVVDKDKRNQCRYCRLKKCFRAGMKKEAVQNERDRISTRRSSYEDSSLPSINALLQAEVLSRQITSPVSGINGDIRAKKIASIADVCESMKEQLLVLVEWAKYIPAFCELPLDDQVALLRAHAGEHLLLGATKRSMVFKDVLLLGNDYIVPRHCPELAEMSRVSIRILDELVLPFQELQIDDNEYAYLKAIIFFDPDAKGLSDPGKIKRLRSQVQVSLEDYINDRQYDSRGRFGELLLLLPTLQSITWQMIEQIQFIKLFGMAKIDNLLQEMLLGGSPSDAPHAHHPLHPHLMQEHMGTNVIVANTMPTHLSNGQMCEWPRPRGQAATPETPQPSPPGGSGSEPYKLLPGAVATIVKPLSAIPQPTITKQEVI
In short: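 Transient MRTU transfection of HepG2, 24 h dosing. Readout: reporter mRNA via RT-PCR + capillary electrophoresis, fluorescence; activity fit upward relative to DMSO control.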

[9] = ATG_M_06_TRANS: Attagene TRANS-FACTORIAL HepG2 Assay for M06 Transcription Factor (Internal Marker) (AID 2282983); details: HepG2 Attagene TRANS M06 internal marker reporter;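 further: reporter transcript level by RT-PCR then capillary electrophoresis fluorescence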
In short: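 Human liver HepG2 cells bearing transiently transfected chimeric NR-GAL4 reporter units were treated with chemicals for 24 h. Total RNA was reverse-transcribed, reporter sequences amplified and labelled, then quantified by capillary electrophoresis. Activity was fitted upward relative to DMSO.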

[10] = target: human Peroxisome Proliferator-activated Receptor alpha (PPARa), PPARA (gene 5465) (UniProt Q07869); assay: ATG_PPARa_TRANS: Attagene TRANS-FACTORIAL HepG2 Assay for human Peroxisome Proliferator-activated Receptor alpha (PPARa) (AID 2283001);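 on AC50: potency for gain of reporter signal over DMSO so agonist or activator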
human Peroxisome Proliferator-activated Receptor alpha (PPARa), PPARA (gene 5465), sequence (Q07869 whole entry, looked up, the tested form may be a part): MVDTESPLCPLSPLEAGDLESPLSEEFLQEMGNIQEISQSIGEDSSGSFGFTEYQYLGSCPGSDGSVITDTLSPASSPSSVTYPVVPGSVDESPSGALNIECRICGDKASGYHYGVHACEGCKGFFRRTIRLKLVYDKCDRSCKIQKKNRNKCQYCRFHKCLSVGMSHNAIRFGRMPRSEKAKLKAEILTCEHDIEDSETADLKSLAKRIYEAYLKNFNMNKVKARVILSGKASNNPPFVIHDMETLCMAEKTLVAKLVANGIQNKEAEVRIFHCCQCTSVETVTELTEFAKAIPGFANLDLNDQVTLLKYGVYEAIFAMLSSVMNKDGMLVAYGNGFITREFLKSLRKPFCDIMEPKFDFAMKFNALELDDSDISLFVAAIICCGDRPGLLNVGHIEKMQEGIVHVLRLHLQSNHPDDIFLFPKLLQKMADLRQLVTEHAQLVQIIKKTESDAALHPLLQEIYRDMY
In short: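 Transient HepG2 transfection, GAL4-UAS reporters, NR-Gal4 chimeras; 24 h compound exposure. Readout: reporter transcripts by RT-PCR, 6-FAM primer extension, HpaI digest, capillary electrophoresis. Positive direction vs DMSO baseline.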

[11] = target: Peroxisome proliferator-activated receptor gamma (Homo sapiens) (UniProt P37231); assay: ATG_PPARg_TRANS: Attagene TRANS-FACTORIAL HepG2 Assay for human Peroxisome Proliferator-activated Receptor-gamma (PPARg) (AID 2283007)
Peroxisome proliferator-activated receptor gamma (Homo sapiens), sequence (P37231 whole entry, looked up, the tested form may be a part): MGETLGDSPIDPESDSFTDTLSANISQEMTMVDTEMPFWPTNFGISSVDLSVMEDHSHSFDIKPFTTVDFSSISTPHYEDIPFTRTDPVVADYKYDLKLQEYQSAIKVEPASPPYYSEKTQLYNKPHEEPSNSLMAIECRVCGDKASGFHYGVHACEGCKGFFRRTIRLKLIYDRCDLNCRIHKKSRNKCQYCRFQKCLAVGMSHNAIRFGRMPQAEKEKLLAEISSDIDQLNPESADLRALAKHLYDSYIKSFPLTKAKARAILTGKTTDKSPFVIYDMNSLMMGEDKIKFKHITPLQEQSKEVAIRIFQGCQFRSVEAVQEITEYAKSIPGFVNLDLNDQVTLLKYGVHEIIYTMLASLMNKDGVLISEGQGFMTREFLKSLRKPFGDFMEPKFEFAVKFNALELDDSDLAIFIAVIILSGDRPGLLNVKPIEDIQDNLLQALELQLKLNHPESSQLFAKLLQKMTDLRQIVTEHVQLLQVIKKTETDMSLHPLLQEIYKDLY
In short: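 HepG2 cells are transiently transfected with GAL4-UAS reporter units driven by chimeric NR-Gal4 fusions and dosed for 24 h. Reporter mRNA is quantified by RT-PCR, 6-FAM labelling, HpaI digestion and capillary electrophoresis. Induction is scored against DMSO.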

[12] = target: Nuclear receptor subfamily 1 group I member 2 (Homo sapiens) (UniProt O75469); assay: ATG_PXR_TRANS: Attagene TRANS-FACTORIAL HepG2 Assay for human Pregnane X Receptor (PXR) (AID 2283008)
Nuclear receptor subfamily 1 group I member 2 (Homo sapiens), sequence (O75469 whole entry, looked up, the tested form may be a part): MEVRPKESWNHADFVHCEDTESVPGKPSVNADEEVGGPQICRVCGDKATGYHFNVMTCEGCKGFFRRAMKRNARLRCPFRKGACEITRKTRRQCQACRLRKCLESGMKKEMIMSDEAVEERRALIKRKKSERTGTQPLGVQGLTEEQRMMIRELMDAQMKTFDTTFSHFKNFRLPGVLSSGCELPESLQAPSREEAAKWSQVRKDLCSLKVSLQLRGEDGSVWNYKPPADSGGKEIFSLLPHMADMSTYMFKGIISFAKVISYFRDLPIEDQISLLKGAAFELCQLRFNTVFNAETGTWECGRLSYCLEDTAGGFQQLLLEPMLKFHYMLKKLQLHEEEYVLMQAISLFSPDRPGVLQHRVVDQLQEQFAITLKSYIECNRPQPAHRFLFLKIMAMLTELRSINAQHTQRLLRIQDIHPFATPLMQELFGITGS
In short: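 HepG2 transfected (FuGene 6) with GAL4-UAS reporter units + PXR-Gal4 chimera; dosed 24 h. Total RNA → oligo(dT) RT → PCR → 6-FAM primer extension → HpaI cut → CE. Gain-of-signal vs DMSO.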

[13] = target: Retinoic acid receptor RXR-alpha (Homo sapiens) (UniProt P19793); assay: ATG_RXRa_TRANS: Attagene TRANS-FACTORIAL HepG2 Assay for human Retinoid X Receptor alpha (RXRa) (AID 2283012)
Retinoic acid receptor RXR-alpha (Homo sapiens), sequence (P19793 whole entry, looked up, the tested form may be a part): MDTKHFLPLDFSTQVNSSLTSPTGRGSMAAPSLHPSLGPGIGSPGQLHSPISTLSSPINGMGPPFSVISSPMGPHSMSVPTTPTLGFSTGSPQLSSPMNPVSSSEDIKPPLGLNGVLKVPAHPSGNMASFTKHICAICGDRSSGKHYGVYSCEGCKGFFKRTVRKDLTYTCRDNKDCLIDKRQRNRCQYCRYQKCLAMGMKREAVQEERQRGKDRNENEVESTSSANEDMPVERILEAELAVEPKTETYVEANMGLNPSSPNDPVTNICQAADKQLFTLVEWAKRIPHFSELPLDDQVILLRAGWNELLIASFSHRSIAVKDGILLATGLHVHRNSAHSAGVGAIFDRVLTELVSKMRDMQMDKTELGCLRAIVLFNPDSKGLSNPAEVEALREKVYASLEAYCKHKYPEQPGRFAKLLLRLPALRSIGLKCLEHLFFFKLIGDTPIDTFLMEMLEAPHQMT
In short: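 Read-out: fluorescent reporter-transcript fragments quantified by capillary electrophoresis after RT-PCR. Transiently transfected HepG2 cells carrying GAL4-UAS reporters and NR-GAL4 chimeras were exposed to chemical for 24 h; activity scored as increase over DMSO.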

[14] = target: human Thyroid Receptor alpha (THRa1), THRA (gene 7067) (UniProt P10827); assay: ATG_THRa1_TRANS: Attagene TRANS-FACTORIAL HepG2 Assay for human Thyroid Receptor alpha (THRa1) (AID 2283014)
human Thyroid Receptor alpha (THRa1), THRA (gene 7067), sequence (P10827 whole entry, looked up, the tested form may be a part): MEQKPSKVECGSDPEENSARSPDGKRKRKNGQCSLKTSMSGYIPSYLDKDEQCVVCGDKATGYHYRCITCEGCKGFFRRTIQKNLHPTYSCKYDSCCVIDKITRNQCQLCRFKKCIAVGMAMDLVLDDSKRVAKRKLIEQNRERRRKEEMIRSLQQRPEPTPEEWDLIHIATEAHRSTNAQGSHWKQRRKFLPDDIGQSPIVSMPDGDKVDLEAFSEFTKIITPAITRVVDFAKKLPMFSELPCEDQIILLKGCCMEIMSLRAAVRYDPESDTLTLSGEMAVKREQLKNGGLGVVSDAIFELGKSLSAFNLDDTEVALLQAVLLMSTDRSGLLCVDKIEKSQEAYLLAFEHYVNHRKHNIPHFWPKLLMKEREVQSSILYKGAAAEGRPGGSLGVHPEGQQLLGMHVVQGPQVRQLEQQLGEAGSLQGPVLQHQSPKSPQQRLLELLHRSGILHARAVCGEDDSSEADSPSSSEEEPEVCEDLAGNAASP
In short: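 First, HepG2 cells receive multiple GAL4-UAS reporter units and the chimeric receptor. They are then dosed for 24 h, after which RNA is reverse-transcribed, amplified, labelled, HpaI-cut and sized by capillary electrophoresis; gain relative to DMSO is scored.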

[15] = target: Cellular tumor antigen p53 (Homo sapiens) (UniProt P04637); assay: TOX21_p53_BLA_p2_ratio: Tox21 HCT-116 p53 Agonism Beta-lactamase Assay, Ratio, Phase 2 (AID 2283592)
Cellular tumor antigen p53 (Homo sapiens), sequence (P04637 whole entry, looked up): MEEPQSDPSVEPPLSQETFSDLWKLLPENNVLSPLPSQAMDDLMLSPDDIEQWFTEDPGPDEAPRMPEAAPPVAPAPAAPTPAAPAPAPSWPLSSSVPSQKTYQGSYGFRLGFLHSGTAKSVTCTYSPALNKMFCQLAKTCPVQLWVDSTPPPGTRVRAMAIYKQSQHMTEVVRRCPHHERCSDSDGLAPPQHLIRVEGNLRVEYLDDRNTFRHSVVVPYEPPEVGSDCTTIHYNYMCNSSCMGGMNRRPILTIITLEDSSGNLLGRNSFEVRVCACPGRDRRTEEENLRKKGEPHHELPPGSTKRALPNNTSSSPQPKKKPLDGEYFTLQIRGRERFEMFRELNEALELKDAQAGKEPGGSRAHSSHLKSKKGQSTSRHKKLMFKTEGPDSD
In short: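 Cleaved-to-uncleaved substrate ratio (460 vs 530 nm) measured in HCT116 cells with an inducible beta-lactamase reporter linked to p53 activity. Compounds incubated 16 h at 37C before 2 h room-temperature CCF4-AM loading.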

[16] = target: Cellular tumor antigen p53 (Homo sapiens) (UniProt P04637); assay: TOX21_p53_BLA_p3_ratio: Tox21 HCT-116 p53 Agonism Beta-lactamase Assay, Ratio, Phase 3 (AID 2283596)
In short: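 Cells were seeded at 4000/well, rested 5 h at 37C, then dosed with DMSO compound solutions (217-fold dilution) for 16 h. CCF4-AM substrate was loaded for 2 h at room temperature, and the 460/530 nm emission ratio was fitted for gain of signal versus DMSO.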

[17] = TOX21_p53_BLA_p5_viability: Viability Assessment in the Tox21 HCT-116 p53 Agonism Beta-lactamase Assay, Phase 5 (AID 2283600)
In short: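 Viability is taken from cellular ATP content, measured by luciferase luminescence in the same wells after the beta-lactamase ratio read. Cells are seeded at 4000 per well and exposed to DMSO-dissolved compounds, diluted 217-fold, for 16 h.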

[18] = target: Cellular tumor antigen p53 (Homo sapiens) (UniProt P04637); assay: TOX21_p53_BLA_p4_ratio: Tox21 HCT-116 p53 Agonism Beta-lactamase Assay, Ratio, Phase 4 (AID 2283601)
In short: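 HCT-116 p53 beta-lactamase reporter cells (4000/well) preincubated 5 h, then compound (217-fold dilution of DMSO stock) for 16 h at 37C. CCF4-AM substrate added 2 h at room temperature; 460/530 nm emission ratio fitted upward versus DMSO.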

[19] = ATG_NRF2_ARE_CIS: Attagene CIS-FACTORIAL HepG2 Assay for human Nuclear Factor Erythroid 2 Related Factor 2 (NFR2) response to Antioxidant Response Elements (ARE) (AID 2282992; active means hit-call score of the fitted dose curve at least 0.9, where 1 is the maximum; inactive means score below 0.9;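 on AC50: reporter mRNA level measured by RT-PCR and capillary electrophoresis fluorescence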); details: HepG2 Attagene ARE/NRF2 reporter, transcription factor activity; actives raise or lower the signal
In short: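 Endogenous transcription factor activity in human liver HepG2 cells is tracked via a cis-element-driven reporter within a multiplexed set. mRNA induction is read by RT-PCR and capillary electrophoresis after 24 h, with DMSO as baseline.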

[20] = target: Cellular tumor antigen p53 (Homo sapiens) (UniProt P04637); assay: TOX21_p53_BLA_p5_ratio: Tox21 HCT-116 p53 Agonism Beta-lactamase Assay, Ratio, Phase 5 (AID 2283599)
In short: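 HCT-116 p53-bla cells (4000/well) plated 5 h, dosed with compound (217-fold DMSO dilution) for 16 h at 37 C; CCF4-AM substrate 2 h at room temperature. Activity is the 460/530 nm emission ratio (405 nm excitation), fitted in gain-of-signal direction versus DMSO.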

Measured: AC50

CC(Cc1ccc(C(C)(C)C)cc1)CN1C[C@@H](C)O[C@@H](C)C1 (some centres not stated)
active: [6] 12.8 µM | [11] 21.7 µM | [12] 4.52 µM
not listed: [19] | [20]
inactive: all other assays above

O=S(=O)(O)O
inactive: [1] | [2] | [4] | [5] | [9] | [19] | [10] | [12] | [13] | [14]

CC(C)CCCCCCCOC(=O)c1ccccc1C(=O)OCCCCCCCC(C)C
inactive: [1] | [2] | [3] | [6] | [7] | [12] | [13] | [14] | [15] | [20]

COc1ccc(CO)cc1
not listed: [5] | [6] | [11] | [12] | [18]
inactive: all other assays above

C[N+](=O)[O-]
not listed: [5] | [6] | [12] | [15] | [16] | [20]
inactive: all other assays above

Cc1ccc(C)c2ccccc12
active: [12] 51.3 µM
inactive: [1] | [2] | [5] | [6] | [19] | [10] | [11] | [13] | [14]

CC(C)(C)C(O)C(Oc1ccc(-c2ccccc2)cc1)n1cncn1 (configuration not stated)
inactive: [1] | [2] | [3] | [4] | [6] | [9] | [13]
active: [11] 14.3 µM | [12] 1.78 µM

CC(=O)/C=C/c1ccccc1
active: [10] 38.8 µM | [11] 32.1 µM
inactive: [1] | [3] | [4] | [6] | [8] | [9] | [12] | [13]

C[C@]12CCC(=O)C(O)=C1CC[C@@H]1[C@@H]2CC[C@]2(C)C(=O)CC[C@@H]12
active: [19] 13.8 µM
not listed: [8] | [9] | [10] | [14] | [16]
inactive: all other assays above

CC(C)C(=O)Cl
inactive: [1] | [3] | [4] | [19] | [10] | [13]
